Assay outcomes: PubChem BioAssay, National Center for Advancing Translational Sciences (NCATS)
Tau fluor cs: counter-screen for tau fibril formation inhibitors | tau K18 P301L Alexa594 fluorescence, heparin fibrillization | Potency, µM (highest dose often 57.7 µM), inactives show at the highest dose activity change, negative = decrease | actives 0.93% (n = 280,000); note: potency is the fitted concentration of half-maximal effect; nearly all actives have a fitted effect of over 55% in size
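Human tau K18 P301L (15 uM unlabeled, 0.24 uM Alexa 594-labeled) in 100 mM sodium acetate pH 7 with 20 uM heparin, 6 hr at 37 C. ThT 30 uM added, 1 hr ambient; Alexa 594 FP and total fluorescence read at 555/632 nm.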
KDM4E inh: blocks human JMJD2E demethylase activity; B2RXH2; JMJD2E catalytic domain, FDH-coupled NADH fluorescence (FDH is formaldehyde dehydrogenase); Potency, µM (titrated, usually from 57.1 µM), for the others: at the top dose activity change, negative = inhibition, most hits filed as inhibitors; actives 1.6% (n = 230,000); active = well fitted inhibition curve with a large enough effect, not every such curve was filed as active; inconclusive = small, poorly fitted or top-dose-only effect, or another doubt; inactive = no such curve, though single readings can be large or run the other way;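 note: potency is the fitted concentration of half-maximal effect; 0% = wells with enzyme and -100% = buffer wells without enzyme; nearly all actives have a fitted effect of over 50% in size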
Target sequence (B2RXH2 1-337 limits assumed): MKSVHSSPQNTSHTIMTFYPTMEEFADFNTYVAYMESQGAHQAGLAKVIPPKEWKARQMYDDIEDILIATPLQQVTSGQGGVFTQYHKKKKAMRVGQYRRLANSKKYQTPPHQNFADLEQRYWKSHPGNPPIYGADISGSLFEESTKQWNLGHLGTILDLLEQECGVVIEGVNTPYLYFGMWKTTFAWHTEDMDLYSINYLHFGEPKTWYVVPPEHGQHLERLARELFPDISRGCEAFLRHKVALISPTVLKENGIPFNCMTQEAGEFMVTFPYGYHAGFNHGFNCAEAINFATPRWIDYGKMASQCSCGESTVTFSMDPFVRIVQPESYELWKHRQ
NPSR antagonist: neuropeptide S receptor (human) antagonism, cAMP. Q6W5P4. CHO-NPSR cells, cAMP TR-FRET, antagonist mode. Potency, µM (highest dose often 38.3 µM), inactives show at the highest dose activity change, negative = inhibition, usual class: inhibitors. actives 1% (n = 220,000). AID 1461; note: potency is the fitted concentration of half-maximal effect; nearly all actives have a fitted effect of over 50% in size
Target sequence (Q6W5P4 whole entry, looked up): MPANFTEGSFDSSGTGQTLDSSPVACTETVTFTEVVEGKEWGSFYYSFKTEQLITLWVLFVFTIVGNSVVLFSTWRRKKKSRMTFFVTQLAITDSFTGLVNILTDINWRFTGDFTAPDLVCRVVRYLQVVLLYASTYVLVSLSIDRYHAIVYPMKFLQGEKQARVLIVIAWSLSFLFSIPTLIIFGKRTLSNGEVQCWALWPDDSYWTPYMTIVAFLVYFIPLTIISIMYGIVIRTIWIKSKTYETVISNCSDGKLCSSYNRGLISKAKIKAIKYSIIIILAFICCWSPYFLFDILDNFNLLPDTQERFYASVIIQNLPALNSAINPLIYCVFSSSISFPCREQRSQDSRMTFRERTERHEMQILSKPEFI
Tau ThT inhib: tau fibrillization inhibition (ThT binding) | P10636 | recombinant tau K18 P301L, heparin-induced fibrillization, ThT fluorescence | Potency, µM (top dose mostly 57.4 µM), inactives show at the highest dose activity, negative = inhibition, most hits filed as inhibitors | actives 2.1% (n = 270,000) | AID 1460; note: potency is the fitted concentration of half-maximal effect; nearly all actives have a fitted effect of over 55% in size
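ThT emission at 510 nm, taken 1 hr after adding 30 uM dye, quantifies aggregates formed when 20 uM heparin acts on human tau K18 P301L for 6 hr at 37 C.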
PNC inhibitor: blocks assembly of the perinucleolar compartment. PC3M PTB-GFP, PNC prevalence imaging, 16 h; active compounds read low. activity change (PNC), negative = inhibition, % at 10 µM. actives 3.1% (n = 140,000);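 active = readout at or below -70, meaning at least 70% loss of cells showing the perinucleolar compartment, a nuclear body marking cancer cells; inconclusive = readout between -30 and a set limit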;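 note: plate controls were DMSO wells for no effect and camptothecin positive control wells for full effect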
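Compounds are pinned in duplicate onto adhered PC3M cells stably expressing GFP-tagged PTB and incubated 16 h at 37 C. Cells are then fixed, nuclei stained with Hoechst, and PNC-positive cells counted.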
Tau fibril FP: tau fibrillization inhibition (FP) | Potency, µM (series often up to 57.7 µM), for the others: at the highest dose activity, negative = inhibition, most hits filed as inhibitors | actives 0.39% (n = 280,000) | K18 P301L tau heparin fibrillization, Alexa594 FP, 6 h | P10636 | AID 1468; note: potency is the fitted concentration of half-maximal effect; nearly all actives have a fitted effect of over 55% in size
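K18 P301L tau (15 uM unlabeled/0.24 uM Alexa 594-labeled, final) + compound + heparin 20 uM final; 100 mM NaOAc pH 7; 6 hr 37 C; ThT 30 uM final added, 1 hr RT; FP ex 555/em 632 nm.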
* marks the source's active call; other numbers are inactive results; ? = inconclusive; nt = no result shown; [ ] = remark or other dose. Hits are enriched below; roughly 5.1% of the tested compounds scored in any of these assays. Unless noted, calls come from the whole dose curve; as a rule, active = well fitted curve in the direction sought with a large enough effect; inconclusive = small, poorly fitted or top-dose-only effect, or another doubt; inactive = no such curve, though single readings can be large; an effect the other way counts as inactive or inconclusive. Unless noted, % is set by controls: 0 for no effect and ±100 for the full control effect.

SMILES | Tau fluor cs | KDM4E inh | NPSR antagonist | Tau ThT inhib | PNC inhibitor | Tau fibril FP
CCOC(=O)N1CCC(NC(=O)Cn2nc(Cc3ccncc3)c3ccccc3c2=O)CC1 | -4.8% | 7.4% | ? | -8.8% | -105.7* | -2.5%
COc1ccc(OCC(=O)NNC(=O)c2cccs2)cc1 | 2.2% | 2.1% | -3.1%[46.1 µM] | -9.2% | 53.3 | 4.7%
Cn1c(SCC(=O)Nc2sc3c(c2C#N)CCC3)nnc1C1COc2ccccc2O1 (centres undefined) | -4.7% | 5.9% | -28.3%[46.1 µM] | -11.2% | -81.4* | -6.8%
CCN(C(=O)C1CCN(S(=O)(=O)c2c(C)noc2/C=C/c2ccc(C)cc2)CC1)c1cccc(C)c1 | -10.9% | nt | nt | -13.9% | nt | -3.9%
CCN1/C(=C/C=C/c2oc3ccc4ccccc4c3[n+]2CC)Oc2ccc3ccccc3c21 | 2.82µM*[fluorescent] | 14.1µM* | 19.9% | 1.12µM* | nt | ?
Cc1cccc(NC(=O)c2cc(NC(=O)c3ccco3)ccc2Cl)n1 | -0.7% | 1.4% | ? | -0.7% | -110.0* | -1.2%
N#CCC(=O)Nc1ncn(Cc2ccccc2Cl)n1 | 3.3% | 11.4% | 0.3%[46.1 µM] | -4.9% | -81.3* | -1.4%
Oc1nc(Nc2ccc(F)cc2)sc1/C=C1\C=Nc2ccccc21 | 7.08µM*[quencher] | 2.9% | ? | 4.47µM* | nt | 1.4%
N#CCCCS(=O)(=O)c1nnnn1C1CCCCC1 | -1.4% | 3.4% | nt | -0.4% | nt | 2.5%
COCCn1nnnc1C(c1ccc(OC)cc1OC)N1CCN(c2ccccc2F)CC1 (centres undefined) | 1.5% | -9.3% | -16.0%[46.1 µM] | -5.2% | 12.5 | 1.9%
CCC(=O)NC(=S)Nc1ccccc1C(=O)NC1CCCCC1 | -13.6% | 9.3% | 13.4% | -5.1% | 27.1 | -2.4%
COc1ccccc1NC(=S)NNC(=O)c1nn(C)c(C)c1Cl | -12.8% | 14.1µM* | 1.4%[46.1 µM] | ? | 24.6 | 3.8%
CN(C)/C=C1\C(=O)ON=C1c1ccccc1 | 3.4% | 3.0% | 2.8% | -2.2% | nt | 2.8%
CC1CN(C(=O)N2CCC(C(=O)NC3CCCCCC3)CC2)c2cc(Cl)ccc2O1 (centres undefined) | ? | nt | nt | 20µM* | nt | ?
COc1cc2c3c(c1)c(N=NC(N)=S)c(O)n3C(C)(C)C=C2C | ? | -2.4% | 2.2%[7.67 µM] | ? | nt | 12.0%
CCc1ccc(NC(=O)C(CC)n2c(=O)c(-c3ccccc3NC(C)=O)nc3ccccc32)cc1 (centres undefined) | 3.5% | nt | nt | -2.6% | nt | 6.8%
CCOC(=O)/C(N=Nc1c(C)n(C)n(-c2ccccc2)c1=O)=C(\C)O | -8.2% | -6.1% | 3.8% | -10.0% | -7.6 | -3.3%
CC1(C)C(=O)OC(c2cccn2-c2ccc([N+](=O)[O-])cc2)C(C)(C)C1=O (centres undefined) | -14.3% | 8.1% | 3.3% | -0.2% | 18.7 | -9.0%
CC(C)C(=O)NC(=S)Nc1sc2c(c1C(N)=O)CCCC2 | -17.0% | -3.8% | -7.2% | ? | -109.0* | ?
CCN(Cc1ccccc1)S(=O)(=O)c1ccc2[nH]c3c(c2c1)CCCCC3 | 7.94µM*[quencher] | nt | nt | 0.5% | nt | 2.3%
O=C(CCCCCn1c(=S)[nH]c2ccc(N3CCOCC3)cc2c1=O)NCc1ccc(Cl)cc1 | ? | ? | 10µM* | ? | nt | 11.2%
CCOC(=O)Cc1nnc(NC(=O)CSc2nncn2C)s1 | 0.3% | -0.9% | 0.4%[46.1 µM] | -1.2% | -3.7 | 2.7%
CCCCOC(=O)C1=C(C)NC2(O)c3ccccc3C(=O)C12O (centres undefined) | -11.0% | -20.0% | 1.0%[46.1 µM] | 10µM* | 8.2 | ?
COc1ccc(O)c(C(=O)c2cc(SCC(=O)O)c3nc4sc5c(c4c(=O)n3c2)CCCC5)c1 | -24.8% | ? | -28.2% | 17.8µM* | nt | -7.1%
Cc1ccc(-n2c(SCC(=O)OC(C)C)nnc2-c2ccncc2)cc1 | 1.7% | 2.1% | -13.3%[46.1 µM] | -0.8% | -100.0* | 5.5%
SMILES | Tau fluor cs | KDM4E inh | NPSR antagonist | Tau ThT inhib | PNC inhibitor | Tau fibril FP
COc1cccc(/C=N/NC(=O)c2ccc([N+](=O)[O-])cc2Cl)c1O | -22.8% | 14.1µM* | -11.7% | ? | 7.2 | -2.2%
CC(=O)N[C@H](C(=O)O)C(C)(C)SN=O | -4.9% | 6.8% | ? | ? | nt | ?
COc1cc(O)c2c(=O)c3c(OC)c(O)ccc3oc2c1 | ? | ? | -3.6% | 12.6µM* | 28.4 | 8.1%
Cc1ccc(N2C(=O)CSC23C(=O)N(CC(=O)NC2CCCCC2)c2ccccc23)cc1C (centres undefined) | -1.4% | nt | nt | 2.1% | nt | -2.0%
O=c1oc(-c2ccccc2Cl)nc2ccsc12 | -1.9% | 5.4% | -23.7%[46.1 µM] | ? | ? | 13.1%
CCCCN(C)CCNC(=O)c1c2c(nc3ccccc13)C(=O)N(C1CCCCC1)C2 | -5.3% | nt | nt | -1.3% | nt | -5.2%
COc1ccc2nc(Nc3ccccc3OC)sc2c1 | ? | -7.7% | -20.2% | 12.6µM* | nt | 10.4%
C=CCNC(=O)C(C(=O)OCC)C1CCCCC1 (centres undefined) | 3.0% | 5.0% | ? | 4.8% | 40.1 | -5.3%
Cc1ccc(CNC(=O)c2oc3ccc(S(=O)(=O)N4CCCC(C)C4)cc3c2C)cc1 (centres undefined) | -26.4% | nt | nt | -11.7% | nt | -8.5%
CS(=O)(=O)N1CCC(N2CCN(Cc3ccccc3)C(=O)C2=O)CC1 | 0.5% | nt | nt | 2.3% | nt | -2.7%
CN1CCc2c(sc(/N=C/c3ccco3)c2C(N)=O)C1 | -11.1% | ? | -20.6%[46.1 µM] | ? | -14.2 | ?
Cc1cccc(-n2c(=O)[nH]c3c(C(N)=O)nc(C(C)C)nc32)c1 | -0.3% | ? | -13.7%[46.1 µM] | -2.5% | -100.0* | 16.3%
Cc1nn(-c2ccccc2)c(C)c1/C=N/NC(=O)c1cc(-c2ccc(Br)s2)[nH]n1 | ? | ? | -14.8%[46.1 µM] | 11.1% | -26.7 | ?
COc1cc(/C=N/Nc2nncn2N)ccc1OCc1c(C)no[n+]1[O-] | -18.8% | 0.501µM* | -19.9% | ? | nt | ?
O=C(Nc1ccc2nn(-c3ccccc3)nc2c1)c1ccc(-c2cccc(Cl)c2)o1 | ? | nt | nt | ? | nt | -9.3%
O=C(NCCSc1c[nH]c2ccccc12)c1ccccc1Cl | ? | nt | nt | -16.0% | nt | 6.7%
COc1ccccc1NC(=O)N1CCOc2ccccc21 | 12.6µM*[quencher] | nt | nt | ? | nt | 4.0%
Cc1nc2ccccc2c(=O)n1NC(=O)c1ccco1 | 5.2% | -1.3% | 0.2%[46.1 µM] | -2.4% | 298.7 | 1.6%
